Results: the supplement of paper PMC8047044
Several values for one entry are separate records, joined by “and”; a condition that tells them apart may be missing. Equal values may be shown once. Where a name gives a salt, the structure may show the parent alone.

What follows are molecules tested on Neuro-2a (assay: neurite formation score, plate-normalized to DMSO control mean 5.04 (score (0-8 scale)); higher = more or longer neurites). Conditions: 0.1 µM.
Method: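 Neuro-2a mouse neuroblastoma cells in PLL-coated 96-well plates were pre-treated for 1 h in DMEM(+) with each kinase inhibitor at 0.1 µM, then switched to serum-free DMEM(-) with inhibitor to induce neurite outgrowth and fixed about 2-3 h later. Three blinded observers scored neurite formation from 0 (no neurites) to 8 (long neurites on almost all cells).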

SMILES | neurite formation score
O=C1NC(=O)/C(=C/c2ccc3nccc(-c4ccncc4)c3c2)S1 | 5.42
Oc1cccc(-c2nc(N3CCOCC3)c3oc4ncccc4c3n2)c1 [PI-103 Hydrochloride] | 5.25
Cc1cnc(-c2cnc(NCCNc3ccc(C#N)cn3)nc2-c2ccc(Cl)cc2Cl)[nH]1 | 4.92 and 4.04
Cc1ccc([N+](=O)[O-])cc1S(=O)(=O)N(C)/N=C/c1cnc2ccc(Br)cn12 | 3.08
O=C1NCCc2[nH]c(-c3ccncc3)cc21 | 5.92
COc1ccc(-c2ccc3c(N4CCOC[C@@H]4C)nc(N4CCOC[C@@H]4C)nc3n2)cc1CO | 3.21
Nc1cccc(S(=O)(=O)N2CCCN(S(=O)(=O)c3ccc4c(c3)OCCO4)CC2)c1 | 4.09
COc1cc(C(=O)N2CCC(N3CCN(C)CC3)CC2)ccc1Nc1ncc2c(n1)N(C)c1ccccc1C(=O)N2C | 4.92
NC(=O)Nc1cc(-c2cccc(F)c2)sc1C(=O)N[C@H]1CCCNC1 | 4.21
O=C(Cc1ccc(-c2ccc(OCCN3CCOCC3)cc2)cn1)NCc1ccccc1 [KX2-391 dihydrochloride] | 0.584
CNC(=O)c1cc(Oc2ccc(NC(=O)Nc3ccc(Cl)c(C(F)(F)F)c3)c(F)c2)ccn1 [Regorafenib hydrochloride] | 4.92
Oc1cccc(-c2nc(N3CCOCC3)c3oc4ncccc4c3n2)c1 | 4.04
CC(C)(C)c1nc2c3cc[nH]c(=O)c3c3cc(F)ccc3c2[nH]1 [Pyridone 6] | 5.25
COc1cc(F)c(F)c(Nc2ccc(I)cc2F)c1NS(=O)(=O)C1(C[C@H](O)CO)CC1 [Refametinib] | 3.42
Cc1c(NC(=O)c2ccc(C(C)(C)C)cc2)cccc1-c1cn(C)c(=O)c(Nc2ccc(C(=O)N3CCOCC3)cc2)n1 | 5.04
COc1cc(Nc2ncc(F)c(Nc3ccc4c(n3)NC(=O)C(C)(C)O4)n2)cc(OC)c1OC | 4.58
N[C@@H]1CCCN(c2c(/C=C3\SC(=O)NC3=O)cccc2-c2ccccc2)C1 | 5.25
O=c1cc(N2CCOCC2)oc2c(-c3cccc4c3sc3ccccc34)cccc12 | 4.21
COc1cc2ncnc(Sc3nnc(C)s3)c2cc1OC | 4.25
CCc1cncnc1N1CCN(Cc2nc3ccc(C(F)(F)F)cc3[nH]2)CC1 | 4.42

SMILES | neurite formation score
CNC(=O)c1cc(Oc2ccc(NC(=O)Nc3ccc(Cl)c(C(F)(F)F)c3)c(F)c2)ccn1 [Regorafenib] | 4.88
COc1cc2nccc(Oc3ccc(NC(=O)C4(C(=O)Nc5ccc(F)cc5)CC4)cc3)c2cc1OC | 4.38
C#Cc1cccc(Nc2ncnc3cc(OC)c(OCCCCCCC(=O)NO)cc23)c1 | 4.25
C=CC(=O)Nc1cccc(Nc2nc(Nc3ccc(NC4CN(CCF)C4)cc3OC)ncc2C(F)(F)F)c1 | 4.08
CN(C)S(=O)(=O)c1ccc2c(c1)/C(=C/c1cc3c([nH]1)CCCC3)C(=O)N2 | 4.75
Nc1nccc(Oc2ccc(NC(=O)c3c[nH]cc(-c4ccc(F)cc4)c3=O)cc2F)c1Cl | 4.92
CNc1nc(-c2ccc3c(N)n[nH]c3c2)cc(N2C[C@@H](C(=O)NC3CCCCC3)CC[C@H]2C)n1 | 1.42
Cc1ncc(CCCN(C)C)cc1Nc1ncc2c(n1)-c1ccc(C(F)(F)F)cc1NC(=S)C2 | 4.92
CCCCCCCCCCCCCCCCCCOP(=O)([O-])OC1CC[N+](C)(C)CC1 [Perifosine] | 4.88
CN1CCN(c2ccc(OC(F)(F)F)c(Nc3ncc4c(n3)-c3c(c(C(N)=O)nn3CCO)CC4)c2)CC1 | 4.42
N=C(N)NCCC(=O)O [3-Guanidinopropionic Acid] | 4.75
O=C(NCCO)c1cccc(-c2cc(Nc3ccc(OC(F)(F)F)cc3)ncn2)c1 | 4.92
O=C1NCCSc2c1sc1ccc(O)cc21 | 4.58
COc1ccc2c(OCc3nnc4ccc(-c5ccccc5)nn34)ccnc2c1 | 5.75
Nc1nc(Nc2ccc3c(c2)CCC(N2CCCC2)CC3)nn1-c1cc2c(nn1)-c1ccccc1CCC2 (stereo not given) | 4.54
CC(C)(CCCCCC(O)CCCCCC(C)(C)C(=O)O)C(=O)O | 0.0903
O=C1Nc2ccc(I)cc2/C1=C/c1cc(Br)c(O)c(Br)c1 | 4.25
CC(C)(C)n1nc(-c2ccc(Cl)cc2)c2c(N)ncnc21 | 3.88
CCN(CCO)CCCOc1ccc2c(Nc3cc(CC(=O)Nc4cccc(F)c4)[nH]n3)ncnc2c1 [Barasertib (AZD1152-HQPA)] | 4.58
CC(=O)c1c(C)c2cnc(Nc3ccc(N4CCNCC4)cn3)nc2n(C2CCCC2)c1=O | 4.88 and 4.54
